{"source": "ChEMBL document CHEMBL3988442", "about": "“University of Dundee, Small-Polar-MMV Screening Library” (2021)", "note": "The campaign covered roughly 48,000 compounds. About 13,000 (27%) showed an effect of 50% or more. Some of the results follow.", "data": [{"test_system": "Wolbachia pipientis", "experiment": "Anti-Wolbachia Cell-Based Screen", "type": "functional", "design": "scale not given: in the data most compounds retested in dose-response had high values", "conditions": "5 µM", "units": {"Percent Effect": "%"}, "values": [{"compound": "CCCN1CCc2c(C(=O)N(C)Cc3ccccn3)nn(C)c2C1.O=C(O)C(F)(F)F.O=C(O)C(F)(F)F.O=C(O)C(F)(F)F", "Percent Effect": 5.255}, {"compound": "COC(=O)[C@@H]1Cc2c[nH]c3cccc(c23)[C@H](CC(C)C)N1", "Percent Effect": -15.46}, {"compound": "COCCn1ccnc1CN1CCc2[nH]cnc2C1c1ccccn1", "note": "(stereo not drawn)", "Percent Effect": 80.05}, {"compound": "Cn1cncc1-c1nnc([C@H]2CCN(C3CCOCC3)C2)o1", "Percent Effect": -2.913}, {"compound": "CCOCCCOC(=O)c1ccc2c(c1)[nH]c(=O)n2C", "Percent Effect": -4.386}, {"compound": "Cc1ccc(NC2CCN(C(=O)c3ccc4c(c3)CCC4)CC2)nn1", "Percent Effect": 112.2}, {"compound": "CC(C)C(=O)N1CCCC2(CCCN2CC2CCCC2)C1.O=C(O)C(F)(F)F", "note": "(stereo not drawn)", "Percent Effect": 4.18}, {"compound": "CN(C)Cc1nc(C(C)(C)NC(=O)c2nc3ccccc3s2)no1", "Percent Effect": 8.405}, {"compound": "CCN1C(=O)C[C@@H]2[C@@H]1CCN2S(=O)(=O)c1cccc(C)c1", "Percent Effect": -32.48}, {"compound": "COCCN1C(=O)CO[C@H]2CN(Cc3c[nH]nc3-c3ccccc3)C[C@@H]21", "Percent Effect": -12.21}, {"compound": "CCn1ncc(CN2CCc3nc(-c4cccnc4)nc(O)c3C2)c1C", "Percent Effect": 89.32}, {"compound": "CC(=O)Nc1ncc(S(=O)(=O)N2CCN(C3CCCCC3)CC2)s1", "Percent Effect": -4.636}, {"compound": "O=C(N1CCCC1)N1CCC(c2nccn2Cc2cscn2)CC1", "Percent Effect": -4.277}, {"compound": "COCc1noc(C2(c3ccc(F)cc3)CCC2)n1", "Percent Effect": -10.25}, {"compound": "CNS(=O)(=O)c1ccc(CN2CCCN(CC(C)C)CC2)cc1", "Percent Effect": 8.265}, {"compound": "Cc1csc(C(C)(C)NCC(=O)N2CCCC(C(N)=O)C2)n1", "note": "(stereo not drawn)", "Percent Effect": -19.83}, {"compound": "Cc1nccn1CC1CCCN1S(=O)(=O)Cc1ccccc1", "note": "(stereo not drawn)", "Percent Effect": -11.24}, {"compound": "CC(=O)Nc1ccc(CNC(=O)CNCc2snnc2C)cc1", "Percent Effect": -4.998}, {"compound": "O=C(CC1CC1)NC[C@]12COC[C@H]1CN(c1ncccn1)C2.O=C(O)C(F)(F)F", "Percent Effect": -5.322}, {"compound": "O=C(NC[C@H]1OC[C@@H](NC2CCC(F)(F)CC2)[C@@H]1O)Nc1ccccc1", "Percent Effect": -10.14}, {"compound": "Cc1cc(-c2cc(C3CCOC3)c(C#N)c(N)n2)ccc1Cl", "note": "(stereo not drawn)", "Percent Effect": 25.02}, {"compound": "O=C(CN1CCCC1Cn1cncn1)NCCOc1ccc(F)cc1", "note": "(stereo not drawn)", "Percent Effect": 135.9}, {"compound": "CCC(C)(CNC(=O)Nc1nccs1)N1CCOCC1", "note": "(stereo not drawn)", "Percent Effect": 14.58}, {"compound": "Cn1cccc(NC(=O)N2CCC(COCc3ccccc3)C2)c1=O", "note": "(stereo not drawn)", "Percent Effect": 7.256}, {"compound": "Cc1oc(-c2ccccc2)nc1CC(=O)NC1=NCCS1", "Percent Effect": -12.38}, {"compound": "COCCNc1nnc(-c2ccccn2)s1", "Percent Effect": 158.8}, {"compound": "CNC(=O)Cc1noc(-c2cc3c(s2)CCC(C)C3)n1", "note": "(stereo not drawn)", "Percent Effect": -12.44}, {"compound": "CC(NCc1ccccc1CN1CCCC1=O)c1ccc(C#N)cc1", "note": "(stereo not drawn)", "Percent Effect": -5.192}, {"compound": "CC(C)NC(=O)[C@]12COC[C@H]1CN(Cc1cnn(C)c1)C2", "Percent Effect": 82.27}, {"compound": "CNC(=O)N1CCC2(CC1)CC[C@@]1(C(=O)NC)CN(S(C)(=O)=O)C[C@@H]21", "Percent Effect": 99.51}, {"compound": "CCOCc1nc2c(c(N(C)Cc3nonc3C)n1)CCNCC2", "Percent Effect": 2.534}, {"compound": "COCCN1CCCC2(CCN(c3ncc(Cl)cc3Cl)C2)C1=O", "note": "(stereo not drawn)", "Percent Effect": 5.155}, {"compound": "Cc1cc(=O)n(CC(=O)NCC2CCCO2)c(-c2ccc(F)cc2)n1", "note": "(stereo not drawn)", "Percent Effect": 12.17}, {"compound": "CN(C)c1ccc(NC(=O)N2CCCCCC2c2ccncc2)cn1", "note": "(stereo not drawn)", "Percent Effect": 0.3778}, {"compound": "CSCc1cccc(S(=O)(=O)NCCCn2ccnc2)c1", "Percent Effect": -11.24}, {"compound": "COCc1cc(N(C)Cc2cc(C(C)(C)C)n[nH]2)ncn1", "Percent Effect": -4.66}, {"compound": "CC(Cc1ccco1)NC(=O)C1=NN(c2ccccc2)C(=O)CC1", "note": "(stereo not drawn)", "Percent Effect": -5.577}, {"compound": "COc1cc(C(=O)NCCS(=O)(=O)N(C)C)c2ccccc2n1", "Percent Effect": 5.496}, {"compound": "CC(C)NC(=O)c1ccc2c(c1)nc1n2CCN(c2ccccc2)C1", "Percent Effect": 20.1}, {"compound": "Cc1ccc(Cl)cc1S(=O)(=O)NCc1cnc(N(C)C)n1C", "Percent Effect": -1.472}, {"compound": "Cc1csc(CN(C)S(=O)(=O)c2ccc(C)c(N(C)C)c2)n1", "Percent Effect": 11.95}, {"compound": "CCCNC(=O)c1cnc2n1CCCC2", "Percent Effect": -8.644}, {"compound": "CC(C)c1nc(C(=O)N2CCOCC2CC(=O)c2ccco2)cs1", "note": "(stereo not drawn)", "Percent Effect": 84.12}, {"compound": "COc1cc(CN2CCCCCC2c2cccs2)cc(OC)c1O", "note": "(stereo not drawn)", "Percent Effect": 139}, {"compound": "CNC(=O)COC1COC2(CCN(Cc3cccnc3)CC2)C1.O=C(O)C(F)(F)F", "note": "(stereo not drawn)", "Percent Effect": 120}, {"compound": "CN(CC(F)(F)F)C(=O)CNC(=O)N1CCCC(C(F)(F)F)C1", "note": "(stereo not drawn)", "Percent Effect": 92.98}, {"compound": "CCC(C)NC(=O)c1ccc(CNC(=O)COC)cc1", "note": "(stereo not drawn)", "Percent Effect": 4.124}, {"compound": "O=C(Cc1ccc2c(c1)CCC2)N1CCCC(n2cccn2)C1", "note": "(stereo not drawn)", "Percent Effect": -2.086}, {"compound": "COc1cc(CN2CCCCCC2c2cccs2)cc(OC)c1OC", "note": "(stereo not drawn)", "Percent Effect": 88.88}, {"compound": "COc1ccc(CN2C[C@@H]3[C@H](CC(=O)N4CCCC4)[C@@H]3C2)cc1.O=C(O)C(F)(F)F", "Percent Effect": -9.887}, {"compound": "CC(C)(C)c1cc(NC(=O)C2CCCO2)n(-c2ccccn2)n1", "note": "(stereo not drawn)", "Percent Effect": -31.1}, {"compound": "CN(C)C(=O)N[C@@H]1CN(S(C)(=O)=O)[C@@H]2CCCO[C@@H]21", "Percent Effect": -12.16}, {"compound": "COCCNC(=O)c1cc(S(=O)(=O)N2CCCCCC2)cs1", "Percent Effect": 97.81}, {"compound": "CNc1nc(CS(=O)(=O)c2ccccc2)cs1", "Percent Effect": 7.424}, {"compound": "CN1CCN(C(=O)c2ccc(=O)n(C)c2)Cc2ccccc21", "Percent Effect": -3.616}, {"compound": "Cc1ncccc1O[C@H]1CCN(C(=O)c2cccs2)CC[C@@H]1O", "Percent Effect": -0.5375}, {"compound": "COCCN1C[C@@H]2CN(Cc3ccc(C)s3)CCC[C@]2(C(=O)O)C1.O=C(O)C(F)(F)F.O=C(O)C(F)(F)F", "Percent Effect": 111.2}, {"compound": "CCc1nc(C)c(-c2nccn2CC2CCCCO2)[nH]1", "note": "(stereo not drawn)", "Percent Effect": -5.573}, {"compound": "COc1cc(N2CCC3(CC2)CC(N2CCN(C)CC2)CO3)ncn1.O=C(O)C(F)(F)F.O=C(O)C(F)(F)F", "note": "(stereo not drawn)", "Percent Effect": -26.84}, {"compound": "CN1C(=O)C(C)(C)COc2cc(NS(=O)(=O)c3ccccc3F)ccc21", "Percent Effect": 192.1}, {"compound": "CC(C)Oc1ccc(C(=O)N2CCC(Nc3cccnn3)CC2)cn1", "Percent Effect": 123.7}, {"compound": "C[C@@H]1CN(C(=O)Nc2cccc(OC(F)F)c2)CC(C(N)=O)O1", "note": "(stereo partly drawn)", "Percent Effect": -8.405}, {"compound": "CCN(CC)S(=O)(=O)N1CCCC(c2cccc(C(=O)O)c2)C1", "note": "(stereo not drawn)", "Percent Effect": 14.6}, {"compound": "CS(=O)(=O)N1CCCC12CCCN(C(=O)c1ccnnc1)C2", "note": "(stereo not drawn)", "Percent Effect": 0.7841}, {"compound": "Fc1ccc(CN2CCCCC2Cn2cncn2)c2ncccc12", "note": "(stereo not drawn)", "Percent Effect": 6.637}, {"compound": "Cc1ccc(CN(C)C(=O)CN2CCCC(Cn3cncn3)C2)cc1", "note": "(stereo not drawn)", "Percent Effect": 90.35}, {"compound": "CC(CC(=O)N1CCCS1(=O)=O)c1ccccc1C(F)(F)F", "note": "(stereo not drawn)", "Percent Effect": -9.75}, {"compound": "CCCc1noc(CCC(=O)N2CCCC2c2ccsc2)n1", "note": "(stereo not drawn)", "Percent Effect": 2.757}, {"compound": "CCN(CC)C1(Cc2cc(CC(C)C)on2)COC1", "Percent Effect": -8.16}, {"compound": "Cc1ncsc1CN1CCN(C)C2(CCC(=O)N(CCO)CC2)C1", "note": "(stereo not drawn)", "Percent Effect": -3.684}, {"compound": "Cn1nc(CNC(=O)c2nc3ccccc3s2)c2c1CCOC2", "Percent Effect": -7.604}, {"compound": "CN(C(=O)Nc1cccnc1)C1CCN(c2ccc(Cl)cc2)CC1", "Percent Effect": 102.5}, {"compound": "CS(=O)(=O)NC[C@@H]1OC[C@H]2CN(Cc3ccccc3)CC[C@H]21.O=C(O)C(F)(F)F", "Percent Effect": 107.1}, {"compound": "O=C(NCCCN1CCCCC1)c1ccc(-n2ccc3ccccc32)s1", "Percent Effect": -1.697}, {"compound": "Cc1cc(C(F)(F)F)cc(=O)n1CCn1cc(Cl)cn1", "Percent Effect": -6.58}, {"compound": "O=C(c1cscn1)N1CCC(Cc2cnc3[nH]ccc3c2)C1", "note": "(stereo not drawn)", "Percent Effect": 91.07}, {"compound": "CCc1nc(N)nc(N2CCCC3(CN(C)C(=O)O3)C2)c1C", "note": "(stereo not drawn)", "Percent Effect": -2.167}, {"compound": "CC(=O)c1cccc(OCCCC(=O)N(C)CC(N)=O)c1", "Percent Effect": -6.7}, {"compound": "CC1CCCCN1c1nc2c(c(=O)[nH]1)CCN(Cc1ccccn1)C2", "note": "(stereo not drawn)", "Percent Effect": 67.76}, {"compound": "CC(C)Cn1cc(NC(=O)NC(C)(C)c2nccs2)cn1", "Percent Effect": -7.007}, {"compound": "O=C1NCCN1C1CCN(Cc2nc(-c3ccc(F)cc3)no2)CC1", "Percent Effect": 108.3}, {"compound": "Cc1cnc(N2CC[C@@H]3CN(CCC(C)C)S(=O)(=O)[C@@H]3CC2)nc1", "Percent Effect": 7.109}, {"compound": "c1ccc(-c2nc(CN3CCCC3Cn3cccn3)no2)cc1", "note": "(stereo not drawn)", "Percent Effect": 97.29}, {"compound": "COC(=O)C(C)(C)NC(=O)C1CC(=O)N(CC(F)(F)F)C1", "note": "(stereo not drawn)", "Percent Effect": 83.67}, {"compound": "CCc1nsc(N2CCC3(CC2)OCCO3)n1", "Percent Effect": -6.104}, {"compound": "CCN1C(=O)[C@]2(CC[C@@H]3CN(C(=O)NCC(C)C)C[C@@H]32)N=C1C", "Percent Effect": 1.741}, {"compound": "Cc1ccc(CNC(=O)CN2CCCC(Cn3cncn3)C2)s1", "note": "(stereo not drawn)", "Percent Effect": 2.763}, {"compound": "CNC(=O)[C@H]1CC[C@@H]2[C@@H](CCN2CCOCc2ccccc2)O1.O=C(O)C(F)(F)F", "Percent Effect": 2.484}, {"compound": "Cc1nccn1C1CCCN(C(=O)c2ccc(-n3cccn3)nc2)C1", "note": "(stereo not drawn)", "Percent Effect": 122}, {"compound": "CCN(CC)c1ccc(CNC(=O)c2cnccn2)cn1", "Percent Effect": 2.528}, {"compound": "c1csc(-c2noc(C3CCCOC3)n2)c1", "note": "(stereo not drawn)", "Percent Effect": -23.77}, {"compound": "O=C(NCCN1C(=O)CCC1=O)c1nc2ccccc2c(=O)[nH]1", "Percent Effect": 1.599}, {"compound": "CN(C)c1cncc(C2CCN(CC(N)=O)CC2)n1", "Percent Effect": 103}, {"compound": "CN(CCC(F)(F)F)C(=O)C1CCCN1C(=O)OC(C)(C)C", "note": "(stereo not drawn)", "Percent Effect": 12.15}, {"compound": "COc1ccc(Nc2nc3c(C)nn(C)c3c(=O)n2C)c(OC)c1", "Percent Effect": -1.628}, {"compound": "CCCS(=O)(=O)N1CCC2(CCC(=O)N(CCc3ccccc3)C2)CC1", "Percent Effect": 19.11}, {"compound": "CCc1nc(CN(C)CC(c2cccs2)N2CCOCC2)no1", "note": "(stereo not drawn)", "Percent Effect": -2.837}, {"compound": "O=C(CCCOc1cccc(F)c1)N1CCCC(n2cccn2)C1", "note": "(stereo not drawn)", "Percent Effect": 116.5}]}]}
